Assay results: PubChem BioAssay (Tox21)
Values without a mark were called inactive. Results filed as inconclusive are left out. Entries that show only a call come without a potency. Active and inactive are the calls of the source. Unless noted, the call rests on the fitted dose curve; in most records, active means well fitted curve in the direction sought with a large enough effect in the repeat runs; inconclusive means weak or mixed curves; inactive means no such curve, though single readings can be large; an effect the other way counts as inactive or inconclusive. Non-standard residues stand in square brackets, D forms with d. Residues, ends and D or L forms follow the SMILES beside them. *: point of attachment. Sta = CC(C)C[C@H](N)[C@@H](O)CC(=O)O; Isovaleryl = CC(C)CC(=O)*

Columns and labels:
[1] = qHTS assay to identify small molecule antagonists of the estrogen receptor beta (ER-beta) signaling pathway - cell viability counter screen (AID 1259382);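 further: HEK293T cells carrying ER-beta-UAS-bla reporter stimulated with estradiol; series mostly up to about 92 µM; nearly all actives have a fitted effect of over 55% in size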
In short: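 Viability is scored by CellTiter-Glo luminescence (30 min, room temperature) in ER-beta-UAS-bla HEK293T wells already read for reporter fluorescence. Compound exposure lasts 16 hr at 37C alongside 1nM 17-beta-estradiol in charcoal-stripped serum medium.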

[2] = qHTS assay to identify small molecule agonists of the estrogen receptor alpha (ER-alpha) signaling pathway in the presence of an antagonist - cell viability counter screen (AID 1259386);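 further: series mostly up to about 92 µM; cells exposed to compounds for 22 h at 37 °C before the viability read; nearly all actives have a fitted effect of over 30% in size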
In short: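 In this counter screen, compound effects on VM7Luc4E2 viability were tested in the presence of the antagonist ICI-182,780 at 10.0nM final. Compounds were dosed at 15 concentrations, exposure lasted 22hr, and the CellTiter-Fluor signal was read.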

[3] = target: Progesterone receptor (Homo sapiens) (UniProt P06401); assay: qHTS assay to identify small molecule agonists of the progesterone receptor (PR) signaling pathway (AID 1346784; calls by dose curve; further: nearly all actives have a fitted effect of over 30% in size)
In short: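 Beta-lactamase reporter read-out: after 16 hr compound treatment at 37C and a further 2 hr at room temperature with LiveBLAzer B/G FRET substrate, fluorescence was measured in PR-UAS-bla HEK 293T cells grown in 2% charcoal-stripped serum.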

[4] = target: Progesterone receptor (Homo sapiens) (UniProt P06401); assay: qHTS assay to identify small molecule antagonists of the progesterone receptor (PR) signaling pathway (AID 1346795; active means well fitted inhibition curve with a large enough effect in the signal ratio in the repeat runs, not every such curve was filed as active; the % refers to the signal ratio)
In short: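 Read-out is fluorescence from the LiveBLAzer B/G FRET substrate, cleaved by a UAS-controlled beta-lactamase in PR-UAS-bla HEK293T cells after 16 hr exposure to compound plus 1 nM promegestone (final), followed by 2 hr at room temperature.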

[5] = qHTS assay to identify small molecule agonists of the progesterone receptor (PR) signaling pathway - cell viability counter screen (AID 1346799; calls by dose curve; further: nearly all actives have a fitted effect of over 45% in size; further: potency means the concentration at half of the fitted maximal effect)
In short: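 Luminescence from CellTiter-Glo, added after the beta-lactamase FRET read in the same wells, gave cytotoxicity in PR-UAS-bla HEK293T cells treated with compounds for 16 hr at 37C.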

[6] = qHTS assay to identify small molecule antagonists of the TGF-beta/Smad signaling pathway - cell viability counter screen (AID 1346824); further: nearly all actives have a fitted effect of over 50% in size
In short: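 Cytotoxicity counter-screen run in the same wells as the beta-lactamase Smad reporter read: CellTiter-Glo luminescence after 30 min at room temperature. HEK 293T SBE-bla cells had 5 hr compound exposure at 37 C with TGF-beta1 (0.25 ng/mL stock).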

[7] = qHTS assay to identify small molecule agonists of the TGF-beta/Smad signaling pathway - cell viability counter screen (AID 1346829); further: top concentration of the series differs between compounds; nearly all actives have a fitted effect of over 45% in size
In short: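 Here the cytotoxicity of library compounds is measured in SBE-bla HEK 293T cells treated for 5 hr, using CellTiter-Glo added to wells already read for the beta-lactamase reporter.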

[8] = qHTS assay to identify small molecule agonists of the TGF-beta/Smad signaling pathway (AID 1346859; active means well fitted activation curve with a large enough effect in the signal ratio in the repeat runs, not every such curve was filed as active; the % refers to the signal ratio; further: series mostly up to about 77 µM)
In short: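 SBE-bla HEK 293T, 4,000 cells/well, plated o/n; cpd in DMSO, 5 hr, 37 C/5% CO2; B/G FRET substrate 2 hr RT; ex 405, em 460/530 nm.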

[9] = Human pregnane X receptor (PXR) small molecule agonists, qHTS cell viability counter screen (AID 1346977); further: nearly all actives have a fitted effect of over 50% in size
In short: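 PXR-Luc HepG2, 2,000 cells/well, 5% charcoal-stripped FBS; 5hr settle; cpd 24hr, 37C/5% CO2; CellTiter-Fluor at 23hr, read 1hr later (fluorescence).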

[10] = Caspase-3/7 induction in HepG2 cells by small molecules, qHTS assay (AID 1346978); further: nearly all actives have a fitted effect of over 15% in size
In short: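 Caspase-3/7 induction was measured by Caspase-Glo 3/7 luminescence (30 min, room temperature) after a 17 hr compound exposure of wild-type HepG2 cells seeded at 2,000 per well and pre-incubated 5 hr.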

[11] = Caspase-3/7 induction in CHO-K1 cells by small molecules, qHTS cell viability counter screen (AID 1346979); further: nearly all actives have a fitted effect of over 35% in size
In short: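 Cells (CHO-K1, wild type) are plated at 1,500 per well and incubated 5hr. Test compounds in DMSO are then pinned in, followed by 16hr at 37C and 5% CO2. Viability is read by CellTiter-Fluor fluorescence after 1hr.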

[12] = Caspase-3/7 induction in CHO-K1 cells by small molecules, qHTS assay (AID 1346980); further: nearly all actives have a fitted effect of over 15% in size
In short: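 Luminescent Caspase-Glo 3/7 read (30min, room temperature) quantified apoptosis induction. Cells were wild-type CHO-K1, treated with compound for 17hr at 37 C and 5% CO2.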

[13] = Caspase-3/7 induction in HepG2 cells by small molecules, qHTS cell viability counter screen (AID 1346981); further: series mostly up to about 92 µM; nearly all actives have a fitted effect of over 30% in size
In short: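 In this quantitative HTS counter screen, compounds delivered in DMSO were left on unmodified HepG2 cells for 16 hr at 37 C. Viability was then determined fluorometrically with CellTiter-Fluor, in parallel with caspase-3/7 induction in the same wells.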

[14] = target: Nuclear receptor subfamily 1 group I member 2 (Homo sapiens) (UniProt O75469); assay: Human pregnane X receptor (PXR) small molecule agonists, qHTS assay (AID 1346982); further: nearly all actives have a fitted effect of over 35% in size
In short: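 Reporter HepG2 cells expressing PXR-Luc are cultured in charcoal-stripped FBS (5%), treated with compounds for 24 hr at 37 C, and assayed by ONE-Glo luminescence after 30 min at room temperature.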

[15] = target: Estrogen receptor (Homo sapiens) (UniProt P03372); assay: qHTS assay to identify small molecule agonists of the estrogen receptor alpha (ER-alpha) signaling pathway in the presence of an antagonist (AID 1259383; calls by dose curve; further: top concentration of the series differs between compounds; nearly all actives have a fitted effect of over 15% in size)
In short: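 Readout was ERE-driven luciferase luminescence in VM7Luc4E2 cells, which express full-length ER-alpha endogenously. Compounds were tested at 15 concentrations for 22hr alongside 10.0nM ICI-182,780 (final concentration).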

[16] = target: Thyrotropin-releasing hormone receptor (Homo sapiens) (UniProt P34981); assay: qHTS assay to identify small molecule antagonists of the thyrotropin-releasing hormone receptor (TRHR) signaling pathway (AID 1346877; active means well fitted inhibition curve with a large enough effect in the repeat runs, not every such curve was filed as active; further: series mostly up to about 51 µM)
In short: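 Kinetic fluorescence (3 min, 1 s resolution) following stimulation with TRH at 1 nM final; HEK293 cells bearing human TRHR; 5 min compound preincubation at RT; concentration-response over 15 points, triplicates.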

[17] = target: Thyrotropin-releasing hormone receptor (Homo sapiens) (UniProt P34981); assay: qHTS assay to identify small molecule agonists of the thyrotropin-releasing hormone receptor (TRHR) signaling pathway (AID 1346891; calls by dose curve; further: series mostly up to about 58 µM)
In short: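 Intracellular calcium rise, read as fluorescence every second for 3 min, served as the agonist signal in dye-loaded HEK293 cells expressing TRHR; each compound ran at 15 concentrations in triplicate.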

[18] = qHTS assay to identify small molecule antagonists of the progesterone receptor (PR) signaling pathway - cell viability counter screen (AID 1346798);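 further: HEK293T PR-UAS-bla cells stimulated with the agonist R5020; series mostly up to about 92 µM; nearly all actives have a fitted effect of over 50% in size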
In short: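 HEK293T PR-UAS-bla, 2% charcoal-stripped FBS; 4 hr pre-plate; cpd + R5020, 16 h 37C; LiveBLAzer read first; then CellTiter-Glo 30 min RT, luminescence.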

[19] = target: Thyrotropin receptor (Homo sapiens) (UniProt P16473); assay: qHTS assay to identify small molecule antagonists of the thyroid stimulating hormone receptor (TSHR) signaling pathway (AID 1259385; calls by dose curve; further: nearly all actives have a fitted effect of over 20% in size)
In short: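 Antagonist mode: compound-treated TSHR-expressing HEK293 cells were stimulated with 1.5 ng/mL TSH (final) in presence of Ro20-1724 for 30 min at RT. HTRF cAMP detection after 1 h; each compound tested at 15 concentrations, triplicate.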

[20] = qHTS assay to identify small molecule agonists or antagonists of the thyroid stimulating hormone receptor (TSHR) signaling pathway - wild type cell line counter screen (AID 1259384; calls by dose curve)
In short: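 Counter screen in untransfected Hek293: compounds (15-point titration, triplicate) plus phosphodiesterase inhibitor Ro20-1724 added after 18 h plating; 30 min RT. Intracellular cAMP via competitive d2/cryptate immunoassay, 1 h incubation.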

Progesterone receptor (Homo sapiens), sequence (P06401 whole entry, looked up): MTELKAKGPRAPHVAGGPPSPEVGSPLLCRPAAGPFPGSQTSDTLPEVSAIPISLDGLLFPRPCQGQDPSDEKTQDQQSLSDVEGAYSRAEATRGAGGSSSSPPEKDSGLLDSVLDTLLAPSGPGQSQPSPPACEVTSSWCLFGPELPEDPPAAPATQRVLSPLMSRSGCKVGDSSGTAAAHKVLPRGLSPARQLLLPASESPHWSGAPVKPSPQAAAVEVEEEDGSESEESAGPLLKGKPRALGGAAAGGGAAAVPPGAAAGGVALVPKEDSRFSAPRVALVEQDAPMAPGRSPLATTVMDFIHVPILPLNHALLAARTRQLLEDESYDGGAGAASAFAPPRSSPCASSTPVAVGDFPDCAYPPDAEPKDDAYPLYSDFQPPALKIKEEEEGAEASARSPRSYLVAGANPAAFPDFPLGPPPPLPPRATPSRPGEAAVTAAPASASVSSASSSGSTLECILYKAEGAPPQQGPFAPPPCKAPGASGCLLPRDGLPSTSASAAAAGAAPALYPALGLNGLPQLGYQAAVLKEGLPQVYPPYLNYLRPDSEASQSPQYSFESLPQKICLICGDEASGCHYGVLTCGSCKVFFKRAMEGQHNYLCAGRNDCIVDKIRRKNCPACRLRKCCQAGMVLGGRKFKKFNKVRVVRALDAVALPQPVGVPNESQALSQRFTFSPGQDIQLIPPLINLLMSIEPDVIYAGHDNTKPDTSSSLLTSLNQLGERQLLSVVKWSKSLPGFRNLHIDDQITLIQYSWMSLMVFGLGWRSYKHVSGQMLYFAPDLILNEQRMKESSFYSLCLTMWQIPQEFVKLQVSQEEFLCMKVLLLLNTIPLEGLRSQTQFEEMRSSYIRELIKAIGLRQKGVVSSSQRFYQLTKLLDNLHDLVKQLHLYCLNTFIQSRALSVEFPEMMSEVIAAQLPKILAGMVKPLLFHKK
Nuclear receptor subfamily 1 group I member 2 (Homo sapiens), sequence (O75469 whole entry, looked up): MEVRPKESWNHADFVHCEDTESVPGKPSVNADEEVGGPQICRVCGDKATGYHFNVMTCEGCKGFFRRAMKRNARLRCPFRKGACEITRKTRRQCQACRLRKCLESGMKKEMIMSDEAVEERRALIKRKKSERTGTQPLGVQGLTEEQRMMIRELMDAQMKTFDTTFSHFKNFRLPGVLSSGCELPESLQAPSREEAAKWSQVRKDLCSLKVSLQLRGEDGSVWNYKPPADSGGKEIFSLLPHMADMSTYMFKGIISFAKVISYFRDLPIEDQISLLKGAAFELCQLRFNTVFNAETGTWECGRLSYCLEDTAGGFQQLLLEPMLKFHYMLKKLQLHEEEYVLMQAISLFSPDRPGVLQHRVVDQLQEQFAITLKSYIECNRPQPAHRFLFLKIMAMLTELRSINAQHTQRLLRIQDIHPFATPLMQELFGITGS
Thyrotropin receptor (Homo sapiens), sequence (P16473 whole entry, looked up): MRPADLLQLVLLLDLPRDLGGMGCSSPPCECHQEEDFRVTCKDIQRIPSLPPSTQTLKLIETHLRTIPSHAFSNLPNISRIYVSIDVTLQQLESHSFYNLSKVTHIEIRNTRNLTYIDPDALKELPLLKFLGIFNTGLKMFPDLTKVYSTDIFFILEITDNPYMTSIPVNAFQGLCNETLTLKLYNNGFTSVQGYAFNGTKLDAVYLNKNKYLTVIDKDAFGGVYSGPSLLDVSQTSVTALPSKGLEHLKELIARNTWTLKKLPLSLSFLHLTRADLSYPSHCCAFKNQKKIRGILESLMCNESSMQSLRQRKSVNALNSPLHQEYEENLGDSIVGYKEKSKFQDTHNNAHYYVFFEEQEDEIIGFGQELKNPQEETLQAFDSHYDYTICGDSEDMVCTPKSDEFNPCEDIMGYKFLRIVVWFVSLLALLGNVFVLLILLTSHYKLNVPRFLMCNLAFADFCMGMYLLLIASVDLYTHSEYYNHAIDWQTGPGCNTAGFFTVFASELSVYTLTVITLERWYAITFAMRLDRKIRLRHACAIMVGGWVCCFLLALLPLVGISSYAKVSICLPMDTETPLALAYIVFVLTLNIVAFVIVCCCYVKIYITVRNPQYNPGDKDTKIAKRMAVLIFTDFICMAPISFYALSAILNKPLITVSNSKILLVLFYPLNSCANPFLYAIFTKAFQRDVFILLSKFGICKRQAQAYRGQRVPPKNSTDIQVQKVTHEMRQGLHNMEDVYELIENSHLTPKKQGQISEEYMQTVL
Thyrotropin-releasing hormone receptor (Homo sapiens), sequence (P34981 whole entry, looked up): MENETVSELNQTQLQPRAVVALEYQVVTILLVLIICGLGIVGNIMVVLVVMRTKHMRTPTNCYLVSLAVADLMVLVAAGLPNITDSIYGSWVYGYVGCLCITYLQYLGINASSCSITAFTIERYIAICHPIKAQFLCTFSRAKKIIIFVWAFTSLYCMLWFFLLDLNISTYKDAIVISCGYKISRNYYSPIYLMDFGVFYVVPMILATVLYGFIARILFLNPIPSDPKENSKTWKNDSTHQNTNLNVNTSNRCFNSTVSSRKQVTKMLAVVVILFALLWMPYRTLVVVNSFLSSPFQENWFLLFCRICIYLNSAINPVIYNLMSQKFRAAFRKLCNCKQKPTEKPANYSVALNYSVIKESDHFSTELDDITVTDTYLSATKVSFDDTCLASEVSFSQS
Estrogen receptor (Homo sapiens), sequence (P03372 whole entry, looked up): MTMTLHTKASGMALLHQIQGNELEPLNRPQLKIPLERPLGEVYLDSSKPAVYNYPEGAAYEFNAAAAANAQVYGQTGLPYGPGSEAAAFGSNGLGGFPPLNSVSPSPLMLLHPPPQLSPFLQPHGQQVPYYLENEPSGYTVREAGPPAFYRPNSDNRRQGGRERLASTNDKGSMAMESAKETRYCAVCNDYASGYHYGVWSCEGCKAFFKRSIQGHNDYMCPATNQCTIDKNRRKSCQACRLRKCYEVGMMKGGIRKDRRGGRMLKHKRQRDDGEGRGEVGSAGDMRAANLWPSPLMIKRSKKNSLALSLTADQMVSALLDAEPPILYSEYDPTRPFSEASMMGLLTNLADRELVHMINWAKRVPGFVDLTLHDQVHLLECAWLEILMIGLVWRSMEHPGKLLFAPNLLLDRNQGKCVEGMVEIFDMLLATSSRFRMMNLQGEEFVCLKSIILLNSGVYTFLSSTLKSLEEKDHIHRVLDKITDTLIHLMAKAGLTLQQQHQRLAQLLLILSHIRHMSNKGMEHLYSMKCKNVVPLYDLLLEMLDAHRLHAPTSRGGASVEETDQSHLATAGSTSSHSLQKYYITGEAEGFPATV

Structure (SMILES) | outcome [1] | outcome [2] | Potency [3] | Potency [4] | Potency [5] | outcome [6] | outcome [7] | outcome [8] | outcome [9] | outcome [10] | Potency [11] | outcome [12] | outcome [13] | Potency [14] | Potency [15] | outcome [16] | Potency [17] | outcome [18] | outcome [19] | outcome [20]
C=CCOC(=O)CCCCCCCC | inactive | inactive | inactive | inactive | inactive | inactive | inactive | inactive | inactive | inactive | inactive | inactive | inactive | inactive |  |  |  |  |  | 
Cc1ccc(O)c([N+](=O)[O-])c1 |  | inactive |  | inactive | 24.6 µM (active) | inactive | inactive | inactive | inactive | inactive | inactive | inactive | inactive | inactive | inactive | inactive | inactive |  |  | 
CNC(=O)c1c(I)c(NC(C)=O)c(I)c(C(=O)O)c1I | inactive | inactive | inactive | inactive | inactive | inactive | inactive | inactive | inactive | inactive |  | inactive | inactive | inactive |  | inactive | inactive | inactive |  | 
O=C1CC2(CCCC2)CC(=O)N1CCNCC1COc2ccccc2O1 (stereo not drawn) | inactive | inactive | inactive | inactive |  | inactive | inactive | inactive | inactive | inactive | inactive | inactive | inactive |  |  | inactive | inactive | inactive | inactive | 
CC(=O)c1c(C)cc(C(C)(C)C)cc1C | inactive | inactive | inactive | inactive | inactive | inactive | inactive | inactive | inactive | inactive |  | inactive | inactive | inactive |  | inactive | inactive |  |  | 
CC(=O)c1ccc(O)c(C(N)=O)c1 | inactive | inactive | inactive | inactive |  | inactive |  | inactive | inactive | inactive |  | inactive | inactive |  |  | inactive | inactive | inactive | inactive | 
CCOC(=O)CN1CCCC1=O | inactive | inactive | inactive | inactive |  | inactive |  | inactive | inactive | inactive | inactive | inactive | inactive | inactive |  | inactive | inactive | inactive |  | 
CCN(CC)CC | inactive | inactive | inactive | inactive | inactive | inactive | inactive | inactive | inactive | inactive | inactive | inactive | inactive | inactive |  | inactive |  | inactive | inactive | 
O=c1c(O)c(O)c1=O | inactive | inactive |  | inactive | inactive | inactive | inactive | inactive | inactive | inactive | inactive | inactive | inactive | inactive |  |  |  | inactive | inactive | 
C[Si](C)(C)O[Si](O)(O)O | inactive | inactive | inactive |  | inactive | inactive | inactive | inactive | inactive | inactive | inactive | inactive | inactive | inactive |  | inactive | inactive |  |  | 
Cc1cccc(N)n1 | inactive | inactive | inactive | inactive | inactive | inactive | inactive | inactive | inactive | inactive |  | inactive | inactive |  |  |  |  | inactive | inactive | 
O=c1[nH]c(=O)c2cn[nH]c2[nH]1 | inactive | inactive | inactive | inactive | inactive | inactive | inactive | inactive |  | inactive | inactive | inactive | inactive |  |  | inactive | inactive |  |  | 
CC(C)CC(=O)N[C@H](C(=O)N[C@H](C(=O)N[C@@H](CC(C)C)[C@@H](O)CC(=O)N[C@@H](C)C(=O)N[C@@H](CC(C)C)[C@@H](O)CC(=O)O)C(C)C)C(C)C (Isovaleryl-VV[Sta]A[Sta]-OH) | inactive | inactive |  |  | inactive | inactive | inactive | inactive | inactive | inactive | inactive | inactive | inactive | inactive |  | inactive |  |  | inactive | 
COc1ccc(Cl)cc1C | inactive | inactive | inactive | inactive | inactive | inactive | inactive | inactive | inactive | inactive | inactive | inactive | inactive | inactive |  | inactive |  |  |  | 
O=C(O)CCC(=O)Nc1ccc(S(=O)(=O)Nc2nccs2)cc1 | inactive | inactive | inactive | inactive | inactive | inactive | inactive | inactive | inactive | inactive |  | inactive | inactive |  |  | inactive | inactive | inactive |  | 
O=S(=O)(O)c1cc(I)c(O)c2ncccc12 | inactive | inactive | inactive | inactive | inactive | inactive | inactive | inactive | inactive | inactive |  | inactive | inactive | inactive |  |  |  | inactive | inactive | 
CCOC(=O)c1ccc(N(C)C)cc1 | inactive |  | inactive | inactive |  | inactive | inactive | inactive | inactive | inactive | inactive | inactive | inactive |  |  |  |  | inactive |  | 
CNCCc1ccccn1 | inactive |  | inactive | inactive | inactive | inactive | inactive | inactive | inactive | inactive | inactive | inactive | inactive | inactive |  | inactive | inactive | inactive | inactive | 
CCC(C)c1nccnc1OC (stereo not drawn) | inactive | inactive |  |  | inactive | inactive | inactive | inactive | inactive | inactive | inactive | inactive | inactive |  |  | inactive |  | inactive | inactive | 
CC(C)(C)C(=O)NCCCC(=O)O |  |  |  |  | inactive | inactive |  | inactive | inactive | inactive | inactive | inactive | inactive | inactive | inactive | inactive | inactive | inactive | inactive | inactive
O=Cc1ccccc1S(=O)(=O)O | inactive | inactive | inactive | inactive | inactive | inactive | inactive | inactive | inactive | inactive | inactive | inactive | inactive | inactive |  |  |  | inactive | inactive | 
CCCC(C)C(O)CC (stereo not drawn) | inactive | inactive | inactive | inactive |  | inactive | inactive | inactive | inactive | inactive | inactive | inactive | inactive |  |  |  |  |  | inactive | 
CCCCCCCCS(=O)(=O)O | inactive | inactive | inactive | inactive |  | inactive | inactive | inactive | inactive | inactive | inactive | inactive | inactive | inactive |  | inactive | inactive | inactive | inactive | 
